Experimental data as given in PubChem BioAssay AID1508602 (The Scripps Research Institute Molecular Screening Center, 2020).
“And” between values parts separate entries of the source, which are not always exact repeats. Identical values can stand only once. Screen size: about 650,000 compounds; about 6,800 (1%) were called active. No stated cut-off is given here; in the data, active means activation above about 4.9%; inactive means the rest. For the sample, actives were picked, then their nearest neighbours and some compounds at random.

Each compound was assayed against G-protein coupled receptor 151 (Homo sapiens) (UniProt Q8TDV0) (assay: activators of human GPR151, primary screen, cell-based, PathHunter beta-arrestin, luminescence (AID 1508602;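 further: 0% = median of compound wells and 100% = cells with positive control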)). Conditions: PathHunter beta-arrestin GPR151 cells, at 11.2 µM, active compounds read high.
Chain of G-protein coupled receptor 151 (Homo sapiens) (Q8TDV0 whole entry, looked up): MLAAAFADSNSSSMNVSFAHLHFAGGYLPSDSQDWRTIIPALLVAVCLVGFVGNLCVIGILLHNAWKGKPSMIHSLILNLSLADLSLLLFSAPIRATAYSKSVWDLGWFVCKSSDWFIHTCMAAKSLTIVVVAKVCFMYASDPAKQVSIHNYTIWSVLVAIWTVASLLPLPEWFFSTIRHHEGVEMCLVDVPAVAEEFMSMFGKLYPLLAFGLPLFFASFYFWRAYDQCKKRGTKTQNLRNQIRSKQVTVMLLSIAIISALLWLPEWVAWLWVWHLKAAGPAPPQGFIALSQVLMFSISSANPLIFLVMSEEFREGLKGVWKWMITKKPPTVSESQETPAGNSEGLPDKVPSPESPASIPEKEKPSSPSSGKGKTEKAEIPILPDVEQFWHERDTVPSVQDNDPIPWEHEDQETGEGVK
For CCC(C)C(=O)NCc1nnc2n1CCN(C(=O)c1sc(C)nc1C)CC2 (stereo not drawn), the activation was -0.99% (inactive).
For O=C(CCc1ccccc1)Nc1cccc(C(=O)N2CCOCC2)c1, the activation was 11.5% (active).
In the case of CC(=O)N(CC(O)CO)c1c(I)c(C(=O)NCC(O)CO)c(I)c(C(=O)NCC(O)CO)c1I (stereo not drawn), the activation is reported as 0.874% (inactive).
Cc1ccc(C(=O)Nc2ccc(N(C)C)cc2)cc1C was tested, and the activation was -2.22% (inactive).
For COc1ccc(S(=O)(=O)N(C)CC(=O)Nc2cccc(C(F)(F)F)c2)cc1OC, the activation was 1.26% (inactive).
With Cc1cc2c(cc1S(=O)(=O)CCC(=O)Nc1ccccc1Cl)OCC(=O)N2 the activation was 12% (active).
For Nc1ncnc(Oc2ccccc2Cl)c1[N+](=O)[O-], the activation was 1.64% (inactive).
For O=C(Cn1c(NCCCO)nc2ccccc21)c1ccccc1, the activation was -1.59% (inactive).
In the case of COc1ccc(C(=O)NNC(=O)c2ccccc2[N+](=O)[O-])cc1OC, the activation is reported as -0.216% (inactive).
In the case of COCCNc1nc2nonc2nc1N1CCCC1c1nccs1 (stereo not drawn), the activation is reported as 1.38% (inactive).
For COc1cc(/C=C2/NC(=O)N(Cc3ccc(Br)cc3)C2=O)ccc1O, the activation was -0.481% (inactive).
With CC(C)CC(C(=O)Nc1ccc(Cl)cc1)N1C(=O)c2ccccc2C1=O (stereo not drawn) the activation was -0.915% (inactive).
For CNC(=O)c1c(NC(=O)c2ccc(OC)cc2)sc2c1CCCCC2, the activation was -1.51% (inactive).
Cc1sc2nc(Cc3ccccc3)[nH]c(=O)c2c1C was tested, and the activation was 0.303% (inactive).
With O=C(NCc1ccsc1)c1ccc(-n2cccc2)cc1 the activation was 6.14% (active).
In the case of C/C(CC(=O)Nc1cccc(F)c1)=N\NC(=O)c1cccc(C)c1, the activation is reported as 0.312% (inactive).
With CCN(CC)S(=O)(=O)c1ccc(N2CCCC2)c(C(=O)O)c1 the activation was 1.07% (inactive).
In the case of CCCNc1nc(Cl)nc2c1ncn2Cc1ccc(C(F)(F)F)cc1, the activation is reported as 0.16% (inactive).
Cc1ccc(S(=O)(=O)Cn2nnnc2CN2CCN(c3cccc(Cl)c3)CC2)cc1 was tested, and the activation was -0.91% (inactive).
With O=C(c1cc(=O)oc2cc(OCc3ccccc3)ccc12)N1CCN(c2ccccn2)CC1 the activation was -0.0035% (inactive).
CCN(CC)c1nc(NCc2ccccc2)nc(NCc2ccc3c(c2)OCO3)n1 was tested, and the activation was 0.801% (inactive).
For COc1ccc(/C=N/N2CCN(c3ccccn3)CC2)cc1, the activation was 0.849% (inactive).
With COc1cccc(-c2ocnc2C(=O)Nc2ccc3nc(-c4cccnc4)oc3c2)c1 the activation was 7.47% (active).
In the case of CCCCNC(=O)C1(c2ccc(OC)cc2)CCOCC1, the activation is reported as 7.05% (active).
For CN(C)c1cccc(Nc2cc(C(=O)Nc3ccc(N4CCOCC4)cc3)ccn2)c1, the activation was 5.03% (active).
In the case of CC/C=C\C/C=C\C/C=C\C/C=C\C/C=C\C[C@H]1O[C@H]1CCC(=O)OC, the activation is reported as 0.982% (inactive).
For CCCc1cc(=O)[nH]c(Nc2cccc(O)c2)n1, the activation was 0.777% (inactive).
In the case of Cc1ccc(NC(=O)C2(C)CC3c4ccccc4C2c2ccccc23)cc1C (stereo not drawn), the activation is reported as -0.659% (inactive).
In the case of CCC(=O)Nc1cccc(Nc2nc(Cl)nc(Nc3cccc(NC(=O)CC)c3)n2)c1, the activation is reported as 0.686% (inactive).
In the case of CCn1c(NCc2ccccc2OC)nc2ccccc21, the activation is reported as -0.109% (inactive).
For COc1cc(-c2ncnn2-c2ccc(Cl)cc2)ccc1OCc1ccccc1, the activation was -3.78% (inactive).
With Cc1nc(NC(=O)C23CCC(C)(C(=O)O2)C3(C)C)sc1C (stereo not drawn) the activation was -1.28% (inactive).
In the case of CC(C)Cn1cnc2c1c(=O)[nH]c(=O)n2CC(C)C, the activation is reported as -1.78% (inactive).
O=C(NC1CCCCC1N1C(=O)CSC1=O)c1ccccc1F (stereo not drawn) was tested, and the activation was 0.048% (inactive).
For C=CCN1C(=O)/C(=C\c2cc(Br)ccc2OCC)C(=O)NC1=S, the activation was 0.0155% (inactive).
With Cc1ccccc1NC(=O)Nn1cnnc1 the activation was -0.0585% (inactive).
For Cc1ccc(S(=O)(=O)N/N=C/c2c[nH]c3ccc(Br)cc23)cc1, the activation was 0.63% (inactive).
Cc1ccc(C(=O)NCC(=O)OCC(=O)Nc2cccc(Cl)c2)s1 was tested, and the activation was 0.82% (inactive).
With CN(C)c1cc(Oc2ccc(=O)[nH]n2)nc(N(C)C)n1 the activation was 0.738% (inactive).
In the case of CCOC(=O)c1sc(NC(C)=O)c(C#N)c1C, the activation is reported as -1.06% (inactive) and -0.982% (inactive).
In the case of COc1ccc(Cl)cc1/C=N/NC(=O)CNc1ccc(C)cc1, the activation is reported as 0.958% (inactive).
CN(CC(COc1cccc2ccccc12)OC(=O)c1ccc(Cl)cc1Cl)C1=NS(=O)(=O)c2ccccc21 (stereo not drawn) was tested, and the activation was 0.501% (inactive).
CCSc1nnc(CC(N)=O)c2ccccc12 was tested, and the activation was -0.522% (inactive).
With COc1ccc(CCNC(=S)NCc2cc(C)n(C)n2)cc1OC the activation was 14.1% (active).
For COc1cc([N+](=O)[O-])ccc1NC(=S)N1CCN(S(C)(=O)=O)CC1, the activation was 0.0846% (inactive).
In the case of COc1cc(OC)cc(-c2nc3ccccc3c(=O)n2NC(=O)Cc2cccs2)c1, the activation is reported as 1.45% (inactive).
With COc1cc(NC(=O)c2cccc(Br)c2)ccc1NC(=O)c1ccco1 the activation was 0.388% (inactive).
With O=C1CCCN1CCn1cnc2c(NCc3nc4ccccc4[nH]3)nc(N3CCc4ccccc4C3)nc21 the activation was -1.26% (inactive).
For CCNc1nc2ccc(C(=O)Nc3ccc(NC(C)=O)cc3)cc2s1, the activation was -3.46% (inactive).
Cc1cccc(Nc2nnc(SCC(=O)N3CCCC3=O)s2)c1C was tested, and the activation was -1.1% (inactive).
For Cc1ccc(C(=O)Nc2ccc(O)c(-c3nc4ccccc4o3)c2)cc1, the activation was 1.96% (inactive).
For O=C(CC12CC3CC(CC(C3)C1)C2)Nc1ccc2oc(=O)ccc2c1, the activation was 6.05% (active).
For c1ccc(NCc2cccc3ccccc23)nc1, the activation was 5.45% (active).
In the case of COc1ccccc1NC(=O)c1c(NCc2cccs2)sc2c1CCCC2, the activation is reported as 1.25% (inactive).
With O=C(N/N=C\c1ccc(I)o1)c1ccc(Br)cc1 the activation was 1.14% (inactive).
CC(=O)NC(CC(=O)O)c1ccc(F)cc1 (stereo not drawn) was tested, and the activation was 6.23% (active).
With O=C(Cc1cccs1)NCCS(=O)(=O)N1CCN(CCc2ccccc2)CC1 the activation was 0.729% (inactive).
For C/C(=N\Nc1nc2c(c(=O)[nH]c(=O)n2C)n1CC(C)O)c1ccc(O)cc1 (stereo not drawn), the activation was -2.73% (inactive).
